Results: PubChem BioAssay (Tox21)
“And” between values parts separate entries of the source, which are not always exact repeats. Equal entries are not always repeated. Results filed as inconclusive are left out. Entries that show only a call come without a potency. Some structures have more than one record in an assay (separate samples or runs), and their calls can disagree. The source made the active and inactive calls. Unless noted, calls come from the whole dose curve; as a rule, active = well fitted curve in the direction sought with a large enough effect in the repeat runs; inconclusive = weak or mixed curves; inactive = no such curve, though single readings can be large; an effect the other way counts as inactive or inconclusive.

Assays:
[1] = qHTS assay to test for compound auto fluorescence at 535 nm (green) in HEK293 cells (AID 720680)
[2] = qHTS assay to test for compound auto fluorescence at 460 nm (blue) in HEK293 cell free culture (AID 720681)
In short: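 Blue fluorescence (Ex 405/Em 460 nm, triamterene-equivalent) was read immediately after pin transfer of compound or DMSO into medium (DMEM, 10% FBS) without cells.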

[3] = qHTS assay to test for compound auto fluorescence at 535 nm (green) in HEK293 cell free culture (AID 720682)
In short: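 DMEM + 10% FBS, cell-free; cpd or DMSO pinned in; Ex485/Em535 read; output as fluorescein-equivalent signal.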

[4] = qHTS assay to test for compound auto fluorescence at 590 nm (red) in HEK293 cell free culture (AID 720683)
In short: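 Red-channel autofluorescence of compounds in culture medium (DMEM, 10% FBS), no cells, measured at 540/590 nm. Rose Bengal sodium is the reference fluorophore for equivalence.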

[5] = qHTS assay to test for compound auto fluorescence at 590 nm (red) in HepG2 cell free culture (AID 720684)
In short: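 Plate contents were MEM with 10% FBS plus test compound or DMSO, no cells. Fluorescence was recorded with 540 nm excitation and 590 nm emission.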

[6] = qHTS assay to test for compound auto fluorescence at 535 nm (green) in HepG2 cell free culture (AID 720686)
[7] = qHTS assay to test for compound auto fluorescence at 460 nm (blue) in HepG2 cells (AID 720687)
In short: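 Blue-channel autofluorescence (Ex/Em 405/460 nm, triamterene-equivalent) was measured after 1 hr compound exposure at 37 C, 5% CO2. Cells were HepG2, plated overnight at 37 C in MEM plus 10% FBS.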

[8] = target: Glucocorticoid receptor (Homo sapiens) (UniProt P04150); assay: qHTS assay to identify small molecule antagonists of the glucocorticoid receptor (GR) signaling pathway (AID 720692; active = well fitted inhibition curve with a large enough effect in the signal ratio in the repeat runs, not every such curve was filed as active; the % refers to the signal ratio)
In short: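 Fluorescence from cleaved LiveBLAzer B/G FRET substrate reports GRE-driven beta-lactamase in HeLa cells; compounds are tested against 5 nM dexamethasone (final) over 18 h at 37 C, substrate incubation 2 h at room temperature.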

[9] = qHTS assay to identify small molecule antagonists of the glucocorticoid receptor (GR) signaling pathway - cell viability counter screen (AID 720693); note: nearly all actives have a fitted effect of over 55% in size
[10] = qHTS assay for identifying genotoxic compounds that show differential cytotoxicity against isogenic chicken DT40 cell lines with known DNA damage response pathways - wild type cell line (AID 743012); note: nearly all actives have a fitted effect of over 60% in size
In short: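 Quantitative HTS on parental DT40 cells: 40 h compound treatment at 37 C/5% CO2, with viability then determined by CellTiter-Glo luminescence. Values serve as the DNA repair-proficient reference for differential cytotoxicity.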

[11] = qHTS assay for identifying genotoxic compounds that show differential cytotoxicity against isogenic chicken DT40 cell lines with known DNA damage response pathways - Rev3 mutant cell line (AID 743014); note: nearly all actives have a fitted effect of over 55% in size; note: potency is the fitted concentration of half-maximal effect
[12] = qHTS assay for identifying genotoxic compounds that show differential cytotoxicity against isogenic chicken DT40 cell lines with known DNA damage response pathways - Rad54/Ku70 mutant cell line (AID 743015); note: nearly all actives have a fitted effect of over 60% in size; note: potency is the fitted concentration of half-maximal effect
[13] = qHTS assay to identify small molecule antagonists of the androgen receptor (AR) signaling pathway - cell viability counter screen (AID 743033; note: nearly all actives have a fitted effect of over 45% in size)
[14] = qHTS assay to identify small molecule antagonists of the androgen receptor (AR) signaling pathway using the MDA cell line - cell viability counter screen (AID 743041; note: nearly all actives have a fitted effect of over 45% in size)
In short: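 R1881-driven MDA-kb2 AR-luc cells, 3,000/well, were dosed with library compounds for 16 h; cell health came from CellTiter-Fluor fluorescence in the reporter wells.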

[15] = qHTS assay to test for compound auto fluorescence at 460 nm (blue) in HepG2 cell free culture (AID 720685)
In short: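 Compound (23 nL) or DMSO pinned into cell-free MEM with 10% FBS; blue fluorescence read at 405/460 nm excitation/emission, expressed as auto-fluorescence equivalency to triamterene.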

[16] = target: Glucocorticoid receptor (Homo sapiens) (UniProt P04150); assay: qHTS assay to identify small molecule agonists of the glucocorticoid receptor (GR) signaling pathway (AID 720691; active = well fitted activation curve with a large enough effect in the signal ratio in the repeat runs, not every such curve was filed as active; the % refers to the signal ratio)
In short: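 Beta-lactamase reporter activity, read as fluorescence intensity, was measured in GR-bla HeLa cells exposed to compounds for 18 h at 37 C and then loaded with LiveBLAzer B/G FRET substrate for 2 h at room temperature.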

[17] = target: Androgen receptor (Homo sapiens) (UniProt P10275); assay: qHTS assay to identify small molecule antagonists of the androgen receptor (AR) signaling pathway (AID 743035; active = well fitted inhibition curve with a large enough effect in the signal ratio in the repeat runs, not every such curve was filed as active; the % refers to the signal ratio)
In short: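 Cell line: GeneBLAzer AR-UAS-bla GripTite (HEK293). Stimulus: R1881 added after compound. Exposure: 16 h, 37C, 5% CO2. Readout: LiveBLAzer B/G FRET fluorescence after 2 h at room temperature.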

[18] = target: Androgen receptor (Homo sapiens) (UniProt P10275); assay: qHTS assay to identify small molecule agonists of the androgen receptor (AR) signaling pathway (AID 743036; active = well fitted activation curve with a large enough effect in the signal ratio in the repeat runs, with a control signal flat, not every such curve was filed as active; the % refers to the signal ratio)
In short: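 Screening used 2,000 AR-bla HEK293 cells per well, treated 16 h at 37C with test compounds in DMSO alongside positive and DMSO-only controls; beta-lactamase activity was then read by LiveBLAzer B/G FRET fluorescence after 2 h at room temperature.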

[19] = target: Androgen receptor (Homo sapiens) (UniProt P10275); assay: qHTS assay to identify small molecule agonists of the androgen receptor (AR) signaling pathway using the MDA cell line (AID 743040; note: nearly all actives have a fitted effect of over 20% in size); details: MDA-kb2 AR-luc cells, MMTV luciferase, 16 h, stronger effect = higher value
In short: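 After a 5 h incubation at 37C and 0% CO2, MDA-kb2 reporter cells were dosed with compounds in DMSO and kept 16 h under the same conditions. Luciferase activity was then read as luminescence with ONE-Glo.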

[20] = target: Androgen receptor (Homo sapiens) (UniProt P10275); assay: qHTS assay to identify small molecule antagonists of the androgen receptor (AR) signaling pathway using the MDA cell line (AID 743042; note: nearly all actives have a fitted effect of over 55% in size)
In short: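 Antagonist mode: compounds plus R1881 agonist added to MDA-kb2 AR-luc cells, incubated 16 h at 37C. Luciferase reporter luminescence quantified, with multiplexed CellTiter-Fluor readout for cell viability.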

Chain of Glucocorticoid receptor (Homo sapiens) (P04150 whole entry, looked up): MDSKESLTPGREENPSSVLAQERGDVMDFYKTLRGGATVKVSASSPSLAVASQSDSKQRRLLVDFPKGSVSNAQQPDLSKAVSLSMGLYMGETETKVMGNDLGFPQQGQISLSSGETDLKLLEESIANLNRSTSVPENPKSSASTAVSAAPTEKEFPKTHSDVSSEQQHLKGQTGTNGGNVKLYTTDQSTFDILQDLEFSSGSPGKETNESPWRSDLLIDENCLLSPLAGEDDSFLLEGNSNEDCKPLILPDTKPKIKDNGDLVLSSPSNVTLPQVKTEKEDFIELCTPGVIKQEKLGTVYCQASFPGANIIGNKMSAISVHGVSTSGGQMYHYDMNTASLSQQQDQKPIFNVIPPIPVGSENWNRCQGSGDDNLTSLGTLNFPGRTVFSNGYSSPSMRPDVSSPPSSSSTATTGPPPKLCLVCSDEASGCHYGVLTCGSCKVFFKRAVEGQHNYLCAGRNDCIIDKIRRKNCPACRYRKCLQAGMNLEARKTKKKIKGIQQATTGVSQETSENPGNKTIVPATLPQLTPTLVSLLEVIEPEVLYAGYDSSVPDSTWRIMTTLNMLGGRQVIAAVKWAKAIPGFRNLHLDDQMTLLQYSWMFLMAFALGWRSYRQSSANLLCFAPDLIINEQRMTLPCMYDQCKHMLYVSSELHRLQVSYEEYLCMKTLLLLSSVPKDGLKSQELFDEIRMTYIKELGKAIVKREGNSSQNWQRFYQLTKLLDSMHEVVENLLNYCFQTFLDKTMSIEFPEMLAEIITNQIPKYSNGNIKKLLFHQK
Chain of Androgen receptor (Homo sapiens) (P10275 whole entry, looked up): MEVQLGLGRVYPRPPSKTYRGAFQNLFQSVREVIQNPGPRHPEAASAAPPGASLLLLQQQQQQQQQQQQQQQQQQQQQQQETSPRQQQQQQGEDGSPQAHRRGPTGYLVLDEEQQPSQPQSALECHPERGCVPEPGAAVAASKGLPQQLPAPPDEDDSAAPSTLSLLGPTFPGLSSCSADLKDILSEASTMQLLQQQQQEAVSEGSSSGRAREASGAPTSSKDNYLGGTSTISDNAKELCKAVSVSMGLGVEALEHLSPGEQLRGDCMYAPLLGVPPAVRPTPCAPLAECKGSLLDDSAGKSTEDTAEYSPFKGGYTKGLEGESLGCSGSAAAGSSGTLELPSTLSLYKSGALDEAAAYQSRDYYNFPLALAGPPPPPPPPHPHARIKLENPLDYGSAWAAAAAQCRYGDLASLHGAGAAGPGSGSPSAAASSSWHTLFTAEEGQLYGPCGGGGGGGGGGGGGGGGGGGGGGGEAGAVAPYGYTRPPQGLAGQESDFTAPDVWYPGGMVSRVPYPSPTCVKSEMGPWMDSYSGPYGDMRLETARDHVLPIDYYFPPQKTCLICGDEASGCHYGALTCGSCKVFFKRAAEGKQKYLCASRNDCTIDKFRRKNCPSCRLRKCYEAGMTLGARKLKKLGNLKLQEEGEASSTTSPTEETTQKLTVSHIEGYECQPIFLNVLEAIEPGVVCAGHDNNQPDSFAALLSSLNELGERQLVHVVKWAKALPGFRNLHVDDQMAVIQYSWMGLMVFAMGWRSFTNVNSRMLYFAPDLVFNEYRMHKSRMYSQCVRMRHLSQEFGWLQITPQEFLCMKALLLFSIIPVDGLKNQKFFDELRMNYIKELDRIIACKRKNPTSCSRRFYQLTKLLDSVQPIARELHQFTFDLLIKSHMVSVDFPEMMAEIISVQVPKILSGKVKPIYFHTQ

**Q.** With `COc1ccc(N)c(OC)c1` as the compound, how does the outcome [1] read?
**A.** inactive

**Q.** What about the Potency [2] of the same compound?
**A.** inactive

**Q.** And the outcome [3]?
**A.** inactive

**Q.** What about the outcome [4] of the same compound?
**A.** inactive

**Q.** And the outcome [5]?
**A.** inactive

**Q.** And the outcome [6]?
**A.** inactive

**Q.** And the Potency [7]?
**A.** inactive

**Q.** What about the Potency [8] of the same compound?
**A.** inactive

**Q.** And the Potency [9]?
**A.** inactive

**Q.** What about the Potency [10] of the same compound?
**A.** inactive

**Q.** And the Potency [11]?
**A.** inactive

**Q.** What about the Potency [12] of the same compound?
**A.** inactive

**Q.** What about the Potency [13] of the same compound?
**A.** inactive

**Q.** And the Potency [14]?
**A.** inactive

**Q.** For `OCCOCCOCCOCCOCCO`, which outcome [1] is on record?
**A.** inactive

**Q.** What about the Potency [2] of the same compound?
**A.** inactive

**Q.** What about the outcome [3] of the same compound?
**A.** inactive

**Q.** And the outcome [4]?
**A.** inactive

**Q.** And the outcome [5]?
**A.** inactive

**Q.** What about the Potency [15] of the same compound?
**A.** inactive

**Q.** And the Potency [7]?
**A.** inactive

**Q.** What about the Potency [9] of the same compound?
**A.** inactive

**Q.** And the Potency [10]?
**A.** inactive

**Q.** What about the Potency [11] of the same compound?
**A.** inactive and 24.3 µM (active)

**Q.** And the Potency [12]?
**A.** inactive

**Q.** And the Potency [13]?
**A.** inactive

**Q.** And the Potency [14]?
**A.** inactive

**Q.** Which outcome [1] does the source give for `CCCCCC(C)=O` here?
**A.** inactive

**Q.** And the Potency [2]?
**A.** inactive

**Q.** What about the outcome [3] of the same compound?
**A.** inactive

**Q.** What about the outcome [4] of the same compound?
**A.** inactive

**Q.** What about the outcome [5] of the same compound?
**A.** inactive

**Q.** And the outcome [6]?
**A.** inactive

**Q.** And the Potency [7]?
**A.** inactive

**Q.** And the Potency [8]?
**A.** inactive

**Q.** And the Potency [9]?
**A.** inactive

**Q.** What about the Potency [10] of the same compound?
**A.** inactive

**Q.** What about the Potency [11] of the same compound?
**A.** inactive

**Q.** And the Potency [12]?
**A.** inactive

**Q.** What about the Potency [13] of the same compound?
**A.** inactive

**Q.** What about the Potency [14] of the same compound?
**A.** inactive

**Q.** Which outcome [1] does the source give for `COC(=O)OC` here?
**A.** inactive

**Q.** What about the Potency [2] of the same compound?
**A.** inactive

**Q.** What about the outcome [3] of the same compound?
**A.** inactive

**Q.** And the outcome [4]?
**A.** inactive

**Q.** What about the outcome [5] of the same compound?
**A.** inactive

**Q.** And the outcome [6]?
**A.** inactive

**Q.** And the Potency [7]?
**A.** inactive

**Q.** And the outcome [16]?
**A.** inactive

**Q.** What about the Potency [8] of the same compound?
**A.** inactive

**Q.** And the Potency [9]?
**A.** inactive

**Q.** What about the Potency [10] of the same compound?
**A.** inactive

**Q.** What about the Potency [11] of the same compound?
**A.** inactive

**Q.** And the Potency [12]?
**A.** inactive

**Q.** What about the Potency [13] of the same compound?
**A.** inactive

**Q.** And the Potency [14]?
**A.** inactive

**Q.** With `Cc1ccc(C)c(S(=O)(=O)O)c1` as the compound, how does the outcome [1] read?
**A.** inactive

**Q.** And the Potency [2]?
**A.** inactive

**Q.** What about the outcome [3] of the same compound?
**A.** inactive

**Q.** What about the outcome [4] of the same compound?
**A.** inactive

**Q.** And the outcome [5]?
**A.** inactive

**Q.** And the Potency [15]?
**A.** inactive

**Q.** And the Potency [7]?
**A.** inactive

**Q.** And the Potency [9]?
**A.** inactive

**Q.** And the Potency [10]?
**A.** inactive

**Q.** And the Potency [11]?
**A.** inactive

**Q.** What about the Potency [12] of the same compound?
**A.** inactive

**Q.** What about the Potency [13] of the same compound?
**A.** inactive

**Q.** What about the Potency [14] of the same compound?
**A.** inactive

**Q.** Which outcome [1] does the source give for `O=c1c(O)c(-c2ccc(O)c(O)c2)oc2cc(O)cc(O)c12` here?
**A.** inactive

**Q.** What about the Potency [2] of the same compound?
**A.** inactive

**Q.** And the outcome [3]?
**A.** inactive

**Q.** What about the outcome [4] of the same compound?
**A.** inactive

**Q.** And the outcome [5]?
**A.** inactive

**Q.** And the Potency [15]?
**A.** inactive

**Q.** What about the Potency [7] of the same compound?
**A.** inactive

**Q.** What about the Potency [9] of the same compound?
**A.** inactive

**Q.** And the Potency [11]?
**A.** 54.5 µM (active) and 27.5 µM (active) and 61.1 µM (active)

**Q.** And the Potency [12]?
**A.** 30.7 µM (active) and 24.5 µM (active) and 61.1 µM (active)

**Q.** What about the Potency [13] of the same compound?
**A.** inactive

**Q.** And the Potency [14]?
**A.** inactive

**Q.** Which outcome [1] does the source give for `COc1c(Cl)ccc(Cl)c1C(=O)O` here?
**A.** inactive

**Q.** What about the Potency [2] of the same compound?
**A.** inactive

**Q.** What about the outcome [3] of the same compound?
**A.** inactive

**Q.** What about the outcome [4] of the same compound?
**A.** inactive

**Q.** And the outcome [5]?
**A.** inactive

**Q.** And the outcome [6]?
**A.** inactive

**Q.** And the Potency [7]?
**A.** inactive

**Q.** And the Potency [9]?
**A.** inactive

**Q.** What about the Potency [10] of the same compound?
**A.** inactive

**Q.** What about the Potency [11] of the same compound?
**A.** inactive

**Q.** And the Potency [12]?
**A.** inactive

**Q.** And the Potency [13]?
**A.** inactive

**Q.** And the Potency [14]?
**A.** inactive

**Q.** Which results are given for `O=C(O)Cc1c[nH]c2ccccc12`?
**A.** outcome [1]: inactive; Potency [2]: inactive; outcome [3]: inactive; outcome [4]: inactive; outcome [5]: inactive; Potency [7]: inactive; Potency [8]: inactive; Potency [9]: inactive; Potency [10]: inactive; Potency [11]: inactive; Potency [12]: inactive; Potency [13]: inactive; Potency [14]: inactive

**Q.** Which results are given for `CO[Si](CCCNCCN)(OC)OC`?
**A.** outcome [1]: inactive; Potency [2]: inactive; outcome [3]: inactive; outcome [4]: inactive; outcome [5]: inactive; outcome [6]: inactive; Potency [7]: inactive; Potency [9]: inactive; Potency [10]: inactive; Potency [11]: inactive; Potency [12]: inactive; Potency [13]: inactive; Potency [17]: inactive; Potency [18]: inactive; activity change ([19]; at 70.3 µM (top of the series)): -2.52% (inactive); activity change ([19]; at 95 µM (top of the series)): 0.325% (inactive); Potency [14]: inactive; Potency [20]: inactive
